Screens: PubChem, NMMLSC
GSH fluor: compound fluoresces at 488/530 nm on GSH beads | fluorescence (KMESF) at 10 µM | AID 1776 | actives 0.25% (n = 190,000) | GSH beads flow cytometry, compound fluorescence 488/530 nm; stronger effect = higher value; in the data active = fluorescence above about 89;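 note: glutathione beads carrying GST-tagged Bcl family fusion proteins plus one bare bead set; values are compound well signal with DMSO vehicle wells as background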
RGS7-Gao: regulators of human RGS7-Galphao interaction. Multiplexed bead flow cytometry, RGS7-Galphao binding; actives lie on both sides. P09471. binding response (% of control), % at 10 µM. AID 1439. actives 0.35% (n = 220,000); in the data active = binding response below about 49% or above about 150%; inconclusive = no clear call, values can overlap the other calls; inactive = in between;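 note: fluorescent Galphao held in activated GDP-AlF4 state binding bead-coupled RGS7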
Target sequence (P09471 whole entry, looked up): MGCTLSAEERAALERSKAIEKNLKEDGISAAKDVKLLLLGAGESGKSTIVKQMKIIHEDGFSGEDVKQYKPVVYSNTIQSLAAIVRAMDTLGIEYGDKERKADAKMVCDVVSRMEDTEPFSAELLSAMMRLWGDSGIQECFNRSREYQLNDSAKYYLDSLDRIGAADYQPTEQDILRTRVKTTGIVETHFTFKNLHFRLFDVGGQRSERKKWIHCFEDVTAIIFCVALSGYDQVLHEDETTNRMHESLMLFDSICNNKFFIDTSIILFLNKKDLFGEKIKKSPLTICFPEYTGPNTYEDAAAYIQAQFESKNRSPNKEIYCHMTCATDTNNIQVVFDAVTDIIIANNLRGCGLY
RGS4-Gao reg: modulates binding of RGS4 to human Galphao; P09471; Multiplexed bead flow cytometry; actives lie on both sides; binding response (% of control), % at 10 µM; actives 0.33% (n = 220,000); AID 1415; in the data active = binding response below about 49% or above about 150%; inactive = in between;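 note: fluorescent Galphao activated with aluminum fluoride binding bead-coupled RGS4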
Avidin fluor: compound fluoresces at 488/530 nm on avidin beads | compound fluorescence 488/530 nm, flow cytometry; stronger effect = higher value | AID 1775 | fluorescence (KMESF) at 10 µM | actives 0.38% (n = 220,000); in the data active = fluorescence above about 47
RGS8-Gao: modulates binding of RGS8 to human Galphao | P09471 | AID 1423 | actives 0.34% (n = 220,000) | multiplexed bead flow cytometry; actives lie on both sides | response (percent of control binding), % at 10 µM; in the data active = response below about 60% or above about 140%; inactive = in between;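 note: Galphao activated as the GDP aluminium fluoride complex binding bead-coupled RGS8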
RGS16-Gao: regulators of human RGS16-Galphao interaction; actives 0.38% (n = 220,000); bead-based flow cytometry RGS16-Galphao binding, fluorescence; actives lie on both sides; AID 1441; O15492+P09471; binding response (% of control), % at 10 µM; call rule not given here;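 note: Galphao activated by GDP with aluminum fluoride before binding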
* hit, by the source's call; u = inconclusive; x = not tested or not shown. Most compounds without a hit are left out; they make up all but 1.2% or so of the library.

SMILES | GSH fluor | RGS7-Gao | RGS4-Gao reg | Avidin fluor | RGS8-Gao | RGS16-Gao
CCOc1ccccc1N=C1SC(CC(=O)Nc2ccc(OC)cc2OC)C(=O)N1CCC1=CCCCC1 (configuration not stated) | 9 | 100.0 | 99.3 | 2 | 95.0 | 66.6
CC(C)CC(NS(=O)(=O)c1cccc(C(=O)O)c1)C(=O)O (configuration not stated) | 21 | 102.9 | 101.7 | 4 | 103.0 | 100.1
COc1cc(N2CCCC2)c(OC)cc1/C=c1/sc2nc3ccccc3n2c1=O | 61 | 137.8 | 139.9 | 63* | 105.1 | 165.4
O=C(COC(=O)c1ccccc1Oc1ccccc1)NC1CC1 | 16 | 102.6 | 103.4 | 9 | 99.8 | 101.9
CCCn1nc2cc(C(=O)NCCc3ccc(C)cc3)ccc2c1OCC | 12 | 107.4 | 110.3 | 63* | 104.2 | 113.9
O=C(CSc1nnc(-c2ccc(F)cc2)c2ccccc12)NCC1CCCO1 (configuration not stated) | 24 | 99.9 | 101.3 | 9 | 102.0 | 101.1
CCCn1nc2cc(C(=O)NCCCCc3ccccc3)ccc2c1OCC | 13 | 106.0 | 104.9 | 52* | 101.0 | 107.9
CCOC(=O)c1cn(CC2CC2)c2cc(F)c(F)cc2c1=O | 26 | 148.0 | 109.5 | 54* | 102.3 | 111.7
CCN(CC)S(=O)(=O)c1csc(C(=O)OCC(=O)c2ccccc2)c1 | 104* | 87.5 | 82.8 | 4 | 95.4 | 86.5
CC(=O)Nc1nc(CC(C)C)cc(-c2ccco2)c1C#N | 21 | 108.9 | 104.8 | 57* | 100.6 | 101.9
C/C(=N\NC(=O)COc1ccc(C)cc1C(C)C)c1ccc(-n2ccnc2)cc1 | 11 | 92.1 | 96.9 | 8 | 94.9 | 90.8
COc1ccccc1CNCC(=O)Nc1ccc(C(F)(F)F)cc1 | x | u | 105.0 | 9 | 100.9 | 106.6
CCOC(=O)c1sc(NC(=O)C2CC2)cc1C | 24 | 99.6 | 99.5 | 6 | 99.7 | 100.3
CC(C)C(C)(C#N)NC(=O)CSc1nc(C2CCCCC2)n(-c2ccccc2)n1 (configuration not stated) | 5 | 104.3 | 98.9 | 13 | 100.7 | 101.3
Cc1cccc(NC(=S)NCCc2ccc3c(c2)OCCO3)c1C | 19 | 99.5 | 101.0 | 11 | 104.0 | 107.0
O=C(CC1Nc2c3ccccc3nc(=S)n2C1=O)NC1CCCCC1 (configuration not stated) | 13 | 99.2 | 100.5 | 13 | 103.4 | 98.2
CC(C)(C)NC(=O)c1cccc(NC(=O)c2ccco2)c1 | 99* | 95.0 | 97.6 | 4 | 89.5 | 79.7
CCOC(=O)c1cnn(-c2ccc(C)cc2)c1N | 255* | 94.7 | 104.3 | 8 | 104.0 | 102.5
Cc1sc2nc(CN(C(=O)NC3CCCCC3)C3CCCC3)[nH]c(=O)c2c1C | 16 | 135.5 | 128.6 | 56* | 98.3 | 146.6
O=C(CSc1nc2ccccc2s1)N/N=C/c1cc([N+](=O)[O-])ccc1O | x | u | 90.4 | 4 | 94.7 | 89.3
CC(C)CNC(=O)CCCc1ccccc1 | 8 | 95.3 | 99.5 | 9 | 100.0 | 100.4
CCOc1ccc(-n2c(C)nc3cc(C(=O)NCCN4CCOCC4)ccc32)cc1 | 104* | 96.5 | 99.5 | 7 | 100.6 | 100.4
Cc1cccc(OCCC(=O)OCC(=O)N2CCc3ccccc32)c1 | 21 | 116.2 | 103.6 | 54* | 103.3 | 105.9
Oc1ccc(C=Nc2ccc3ncccc3c2)c(O)c1 | 17 | 117.2 | 105.9 | 69* | 100.2 | 104.8
CCOC(=O)c1[nH]c(C)c(C(=O)Nc2ccc(F)cc2)c1C | 25 | 95.6 | 98.0 | 7 | 101.2 | 104.7
SMILES | GSH fluor | RGS7-Gao | RGS4-Gao reg | Avidin fluor | RGS8-Gao | RGS16-Gao
Cc1onc(-c2ccc(Cl)cc2)c1-c1ccnn1S(=O)(=O)c1cccc(C(F)(F)F)c1 | x | u | 103.4 | 6 | 98.8 | 97.6
CN(C(=O)Nc1ccc(C(C)(C)C)cc1)C1CCCCC1 | x | u | 111.6 | 70* | 98.5 | 98.6
C=CCN(C(=O)Nc1ccc(Cl)cc1)C1CC(=O)N(c2ccc(OC)cc2)C1=O (configuration not stated) | 7 | 100.4 | 100.8 | 9 | 99.0 | 96.7
CNC(=O)CCCCC(=O)N/N=C/c1ccc(Cl)cc1Cl | x | u | 100.3 | 7 | 98.6 | 98.0
COc1ccc(CSc2nnc(SCc3ccc([N+](=O)[O-])cc3)s2)cc1 | 26 | 98.3 | 100.3 | 6 | 101.8 | 101.9
CS(=O)(=O)c1ccc2nc(NC(=O)c3cccs3)sc2c1 | 16 | 117.3 | 105.2 | 56* | 103.5 | 104.5
CCOC(=O)/C(C#N)=C/Nc1ccsc1C(=O)OC | x | u | 85.1 | 3 | 92.4 | 87.9
